Screening data deposited in PubChem BioAssay by several laboratories.
ADAM10 inh = inhibits human ADAM10; O14672; recombinant ADAM10, EDANS/DABCYL FRET peptide cleavage, 3 h; inhibition, % at 7 µM; 370,000 compounds, 0.62% hits; AID 720582;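 active means inhibition above a per-campaign cutoff equal to the mean of compounds falling between control-based bounds plus 3 SD, cut at about 20% in these data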;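 further: 0% = DMSO wells while the 100% control is not disclosed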
Target sequence (O14672 214-748 limits assumed): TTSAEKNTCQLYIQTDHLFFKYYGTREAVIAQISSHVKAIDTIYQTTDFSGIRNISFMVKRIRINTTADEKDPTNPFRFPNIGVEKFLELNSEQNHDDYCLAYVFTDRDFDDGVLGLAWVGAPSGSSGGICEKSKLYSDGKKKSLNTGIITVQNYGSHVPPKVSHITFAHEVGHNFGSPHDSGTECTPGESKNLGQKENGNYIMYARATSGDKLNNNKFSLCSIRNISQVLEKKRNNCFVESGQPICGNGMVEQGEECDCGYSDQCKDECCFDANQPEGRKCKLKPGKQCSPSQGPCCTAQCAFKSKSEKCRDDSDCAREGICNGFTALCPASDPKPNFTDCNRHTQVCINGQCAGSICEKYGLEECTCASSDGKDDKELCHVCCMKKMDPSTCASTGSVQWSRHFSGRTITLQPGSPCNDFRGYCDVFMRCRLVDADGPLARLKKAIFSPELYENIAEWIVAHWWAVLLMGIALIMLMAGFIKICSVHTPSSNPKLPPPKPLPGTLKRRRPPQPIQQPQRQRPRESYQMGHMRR
ADAM17 inh = ADAM17 inhibition, QFRET primary screen; recombinant ADAM17, EDANS/DABCYL FRET peptide cleavage; 370,000 compounds, 0.83% hits; inhibition, % at 6.95 µM;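 active means inhibition above the mean of compounds lying between control limits plus 3 SD, set per campaign, cut at about 8.5% in these data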;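 further: 0% = DMSO-only wells as the low control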
KLK7 zymogen act = activates the human kallikrein-7 zymogen; 370,000 compounds, 0.9% hits; purified proKLK7, EDANS-DABCYL substrate fluorescence; 100% is mature enzyme control, 0% vehicle; P49862; activation, % at 7 µM;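 active means activation above the mean of all tested compounds plus 3 SD, computed per campaign excluding outliers beyond control limits, cut at about 13% in these data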
GRIN3A LBD mod = NR3A (human) ligand-binding domain modulation | NR3A LBD differential scanning fluorimetry, Tm shift; 0% = protein alone, 100% = glycine-bound protein | Tm shift relative to glycine control, % at 25 µM | 340,000 compounds, 2.5% hits | AID 1259313;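 active means melting temperature shift of at least 10% of the positive control shift, at one fixed dose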
FAS TE block = blocks the thioesterase domain of human fatty acid synthase; P49327; recombinant FAS-TE, OMFH fluorogenic substrate, fluorescence endpoint; inhibition, % at 15 µM; 360,000 compounds, 0.67% hits; AID 602261;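 active means compounds whose normalised, plate-corrected inhibition of enzyme fluorescence in the single-dose primary screen is 50% or more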;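 further: 0% = DMSO with enzyme and 100% = substrate without enzyme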
ADAM10 counter = inhibits human ADAM10 in ADAM17 exosite counter-screen | recombinant ADAM10, EDANS/DABCYL FRET peptide cleavage, 3 h | inhibition, % at 6.95 µM | shares compounds with ADAM17 inh | 2,900 compounds, 47% hits;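 active means mean inhibition over the triplicate runs exceeds the activity threshold set in the earlier primary screen, cut at about 20% in these data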;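 further: 0% = DMSO wells and 100% = marimastat wells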
ADAM17 confirm = confirmation of inhibitors of human ADAM17; inhibition, % at 6.95 µM; shares compounds with ADAM17 inh; recombinant ADAM17, EDANS/DABCYL QFRET peptide cleavage; 2,900 compounds, 65% hits;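 active means mean inhibition across replicates above the hit cutoff set in the primary screen, cut at about 8.5% in these data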;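 further: 0% = DMSO wells and 100% = marimastat wells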
An asterisk follows results filed as active. Sampled rows, rich in hits. Any-hit rate of the full collection: about 4.6%.

CN(C)c1ccc(/C=N/NC(N)=S)cc1[N+](=O)[O-] was read as ADAM10 inh 2, ADAM17 inh 10*, KLK7 zymogen act 0, GRIN3A LBD mod -2, FAS TE block 3, ADAM10 counter 28* and ADAM17 confirm 15*.
`O=C(Nc1cccc(OC(F)(F)F)c1)C1Cc2c(-c3ccc(Cl)cc3)ccnc2O1` (stereo not given) gave ADAM10 inh 8, ADAM17 inh 10*, KLK7 zymogen act 0, FAS TE block 32, ADAM10 counter 17 and ADAM17 confirm 9.
O=C1CCC[C@H]2C[C@H](NCc3cccs3)CC[C@]23CCCN13 was read as ADAM10 inh 2 and ADAM17 inh 0.
O=C(C(=O)N1CCC(CNS(=O)(=O)c2cc(C(F)(F)F)cc(C(F)(F)F)c2)CC1)c1cc2ccccc2o1 was read as ADAM10 inh -7, ADAM17 inh -5 and KLK7 zymogen act 0.
N#Cc1ccc(C23CC4(C2)[C@H](CN(Cc2ccc(-c5ccccc5)cc2)[C@@H]4c2ccccc2)C3c2ccc(Cl)nc2)cc1 (stereo not given in full) was read as ADAM10 inh 18, ADAM17 inh 13*, KLK7 zymogen act -1, GRIN3A LBD mod -2, FAS TE block 28, ADAM10 counter -1 and ADAM17 confirm 4.
Screening CC(C)NC(=O)c1ccc(-c2ccccc2C(F)(F)F)o1 returned ADAM10 inh 3, ADAM17 inh -1, KLK7 zymogen act 1, GRIN3A LBD mod 1 and FAS TE block 2.
`O=C(/C=C(/c1ccc(Cl)cc1)n1cncn1)c1ccccc1` gave ADAM10 inh 9, ADAM17 inh 9.7*, KLK7 zymogen act 0, GRIN3A LBD mod -1, FAS TE block -4, ADAM10 counter 3 and ADAM17 confirm 4.
O=C(c1c(Cl)nc2sccn12)N1CCN(c2cccc(Cl)c2)CC1 was read as ADAM10 inh 10, ADAM17 inh 9.1*, KLK7 zymogen act 0, GRIN3A LBD mod 0, FAS TE block 6, ADAM10 counter -8 and ADAM17 confirm -1.
`CCCC1CCC2(CC1)CCC2OC(=O)Nc1cccc(C(F)(F)F)c1` (stereo not given) gave ADAM10 inh -9 and ADAM17 inh -1.
For O=C1NC[C@@H](Cc2cccc3ccccc23)N(CCCCC2CCCCC2)C1=O the results were ADAM10 inh 12, ADAM17 inh 11*, KLK7 zymogen act 1, GRIN3A LBD mod -18, FAS TE block 30, ADAM10 counter 5 and ADAM17 confirm 4.
`Cn1c(SCC(=O)NCCN2CCCCC2)nc2cccnc21` gave ADAM10 inh 5, ADAM17 inh 1 and KLK7 zymogen act 0.
COC(=O)[C@]12C[C@H](CC(=O)NCc3ccc(C)o3)C(=O)N(Cc3ccco3)C1=C[C@H](COCc1ccccc1)O[C@@H]2C was read as ADAM10 inh 8, ADAM17 inh 3 and KLK7 zymogen act 0.
Screening COc1ccc(CSc2nnc(SCc3ccccc3)s2)cc1 returned ADAM10 inh 1, ADAM17 inh 2 and KLK7 zymogen act 0.
Screening O=C(CSc1nnc(NC(=O)c2ccc(F)cc2)s1)NCc1ccco1 returned ADAM10 inh -15, ADAM17 inh -11, KLK7 zymogen act 0, GRIN3A LBD mod -1 and FAS TE block -4.
`C/C(N)=C(/C#N)C(=O)CSc1nnc(Nc2cccc(C)c2C)s1` gave ADAM10 inh -9, ADAM17 inh 1, KLK7 zymogen act 1, GRIN3A LBD mod -3 and FAS TE block -6.
`C/C(=N\N=C(/N)SC1CC(=O)N(c2ccc(Cl)cc2)C1=O)c1cccs1` (stereo not given) gave ADAM10 inh 15, ADAM17 inh 11*, KLK7 zymogen act 0, GRIN3A LBD mod 18*, FAS TE block 17, ADAM10 counter 35* and ADAM17 confirm 18*.
For O=C(Nc1ccccc1Oc1ccccc1)c1cc([N+](=O)[O-])ccc1Cl the results were ADAM10 inh -3, ADAM17 inh 8.9*, KLK7 zymogen act 0, GRIN3A LBD mod 7, FAS TE block 49, ADAM10 counter 0 and ADAM17 confirm 3.
For COC(=O)c1ccc(-n2c(C)cc(C(=O)CSc3ccc(NC(C)=O)cc3)c2C)cc1 the results were ADAM10 inh 18, ADAM17 inh 9.0*, KLK7 zymogen act 0, GRIN3A LBD mod -18, FAS TE block 9, ADAM10 counter 22* and ADAM17 confirm 16*.
O=C1C=CC(=Nc2cccc3c2C(=O)c2ccccc2-3)O1 was read as GRIN3A LBD mod -1 and FAS TE block -2.
Screening N#Cc1ccc(Cn2ccc3ccc(-c4ccc5ccn(Cc6ccccc6)c5c4)cc32)cc1 returned ADAM10 inh -37, ADAM17 inh -10 and KLK7 zymogen act 0.
For CCOC(=O)[C@]12CCCC=C1N(Cc1cccc3ccccc13)C(=O)[C@H](CC(=O)NCc1cccc3ccccc13)C2 the results were ADAM10 inh 6, ADAM17 inh 11*, KLK7 zymogen act 0, FAS TE block 7, ADAM10 counter 12 and ADAM17 confirm 5.
For CC(C)C[C@H](N)c1cn([C@@H](CCCCN)C(=O)N2CCNCC2)nn1 the results were ADAM10 inh 12, ADAM17 inh -3, KLK7 zymogen act 0, GRIN3A LBD mod 4 and FAS TE block -8.
`Cc1ccc(CNC(=O)OC(C)(C)C)c(/C=C/S(=O)(=O)NC2CCCC2)c1` gave ADAM10 inh 0, ADAM17 inh -3 and KLK7 zymogen act 0.
Screening COc1ccccc1Cc1c(-c2ccc(F)cc2)nc2c3ccccc3ccn12 returned ADAM10 inh -25, ADAM17 inh -10 and KLK7 zymogen act -5.
Screening Cc1ccc2nc(-c3ccc(SCC(=O)Nc4nc(C)cs4)nc3)[nH]c2c1 returned ADAM10 inh -21, ADAM17 inh -6, KLK7 zymogen act 1, GRIN3A LBD mod 10 and FAS TE block -14.
`O=C(N/N=C/c1ccco1)c1cc(-c2ccc(Cl)s2)[nH]n1` gave ADAM10 inh 4, ADAM17 inh 2, KLK7 zymogen act 0, GRIN3A LBD mod -14 and FAS TE block -3.
Screening Cc1nc2c(OCc3cc(Cl)cc(Cl)c3)cccn2c1N(C)C(=O)CCC1CCCC1 returned ADAM10 inh 8, ADAM17 inh 11*, KLK7 zymogen act 1, FAS TE block 27, ADAM10 counter 12 and ADAM17 confirm 10*.
`CCn1c(SCC(=O)NN=Cc2c(C)nn(-c3ccccc3)c2C)nnc1-c1ccc(OC)c(OC)c1` gave ADAM10 inh 0, ADAM17 inh 3 and KLK7 zymogen act 0.
